In paper PMC5540273 (PLoS ONE, 2017):
“And” between values parts separate entries of the source, which are not always exact repeats. Identical values can stand only once. Like-named read-outs stand apart in the source and are kept apart here.

Assays:
[1] = system: TSSK3; details: concentration: 1 μM, replicates: in singlicate, n = 1
[2] = system: TTK; details: concentration: 1 μM, replicates: in singlicate, n = 1
[3] = system: TXK; details: concentration: 1 μM, replicates: in singlicate, n = 1
[4] = system: TYK2(JH1domain-catalytic); details: concentration: 1 μM, replicates: in singlicate, n = 1
[5] = system: TYK2(JH2domain-pseudokinase); details: concentration: 1 μM, replicates: in singlicate, n = 1
[6] = system: TYRO3; details: concentration: 1 μM, replicates: in singlicate; n = 1
[7] = system: ULK1; details: concentration: 1 μM, replicates: in singlicate, n = 1
[8] = system: ULK2; details: concentration: 1 μM, replicates: in singlicate, n = 1
[9] = system: ULK3; details: concentration: 1 μM, replicates: in singlicate, n = 1
[10] = system: T1, VEGFR2; details: concentration: 1 μM, replicates: in singlicate, n = 1
T1 construct: gene KDR

[11] = system: T2, VPS34; details: concentration: 1 μM, replicates: in singlicate, n = 1
T2 construct: gene PIK3C3

[12] = system: VRK2; details: concentration: 1 μM, replicates: in singlicate, n = 1
[13] = system: WEE1; details: concentration: 1 μM, replicates: in singlicate; n = 1
[14] = system: WEE2; details: concentration: 1 μM, replicates: in singlicate, n = 1
[15] = system: WNK1; details: concentration: 1 μM, replicates: in singlicate; n = 1
[16] = system: WNK2; details: concentration: 1 μM, replicates: in singlicate, n = 1
[17] = system: WNK3; details: concentration: 1 μM, replicates: in singlicate, n = 1
[18] = system: WNK4; details: concentration: 1 μM, replicates: in singlicate, n = 1
[19] = system: T3, YANK1; details: concentration: 1 μM, replicates: in singlicate, n = 1
T3 construct: gene STK32A

[20] = system: T4, YANK2; details: concentration: 1 μM, replicates: in singlicate; n = 1
T4 construct: gene STK32B
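Also: KINOMEscan kinase panel screen.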

Cc1c2ccc(N(C)c3ccnc(Nc4cccc(S(N)(=O)=O)c4)n3)cc2nn1Cc1ccccc1.Cl.Cl [GW787226]
%Inh [1]: 0%
%Inh [2]: 35%
%Inh [3]: 17%
%Inh [4]: 16%
%Inh [5]: 0%
%Inh [6]: 0%
%Inh [7]: 3%
%Inh [8]: 0%
%Inh [9]: 6%
%Inh [10]: 99.2%
%Inh [11]: 0%
%Inh [12]: 0%
%Inh [13]: 0%
%Inh [14]: 6%
%Inh [15]: 0%
%Inh [16]: 0%
%Inh [17]: 0%
%Inh [18]: 0%
%Inh [19]: 0%
%Inh [20]: 0%

O=c1cc(N2CCOCC2)nc2n(Cc3cccc(Cl)c3Cl)c(C3CC3)nn12 [GSK2358994]
%Inh [1]: 0%
%Inh [2]: 0%
%Inh [3]: 7%
%Inh [4]: 11%
%Inh [5]: 0%
%Inh [6]: 35%
%Inh [7]: 0%
%Inh [8]: 10%
%Inh [9]: 0%
%Inh [10]: 0%
%Inh [11]: 100%
%Inh [12]: 0%
%Inh [13]: 0%
%Inh [14]: 0%
%Inh [15]: 0%
%Inh [16]: 0%
%Inh [17]: 0%
%Inh [18]: 0%
%Inh [19]: 0%
%Inh [20]: 0%

Fc1ccc(-c2nn3c(OCC(F)(F)F)cccc3c2-c2ccncc2)cc1 [GW514784]
%Inh [1]: 5%
%Inh [2]: 0%
%Inh [3]: 18%
%Inh [4]: 10%
%Inh [5]: 36%
%Inh [6]: 0%
%Inh [7]: 8%
%Inh [8]: 0%
%Inh [9]: 9%
%Inh [10]: 0%
%Inh [11]: 2%
%Inh [12]: 33%
%Inh [13]: 10%
%Inh [14]: 0%
%Inh [15]: 14%
%Inh [16]: 0%
%Inh [17]: 27%
%Inh [18]: 38%
%Inh [19]: 30%
%Inh [20]: 24%

NCCNS(=O)(=O)c1ccc(-c2ccnc3[nH]ccc23)cc1 [GSK977617]
%Inh ([1]; 1 µM): 34% and 22%
%Inh ([2]; 1 µM): 36% and 30%
%Inh ([3]; 1 µM): 10% and 0%
%Inh ([4]; 1 µM): 84% and 79%
%Inh ([5]; 1 µM): 38% and 30%
%Inh [6]: 0%
%Inh ([7]; 1 µM): 93.8% and 83%
%Inh ([8]; 1 µM): 39% and 33%
%Inh ([9]; 1 µM): 64% and 35%
%Inh ([10]; 1 µM): 7% and 24%
%Inh ([11]; 1 µM): 90% and 80%
%Inh ([12]; 1 µM): 13% and 7%
%Inh [13]: 9%
%Inh ([14]; 1 µM): 5% and 15%
%Inh [15]: 0%
%Inh ([16]; 1 µM): 7% and 0%
%Inh ([17]; 1 µM): 8% and 15%
%Inh ([18]; 1 µM): 0% and 5%
%Inh ([19]; 1 µM): 36% and 0%
%Inh [20]: 0%

CNc1ncnc2[nH]ncc12 [SKF-18355]
%Inh [1]: 0%
%Inh [2]: 0%
%Inh [3]: 0%
%Inh [4]: 15%
%Inh [5]: 27%
%Inh [6]: 0%
%Inh [7]: 11%
%Inh [8]: 42%
%Inh [9]: 14%
%Inh [10]: 1%
%Inh [11]: 30%
%Inh [12]: 10%
%Inh [13]: 5%
%Inh [14]: 0%
%Inh [15]: 0%
%Inh [16]: 0%
%Inh [17]: 12%
%Inh [18]: 0%
%Inh [19]: 0%
%Inh [20]: 9%
